Experimental data from PubChem BioAssay (EPA / NIEHS).
The source made the active and inactive calls. How the source made its calls: active means hit-call score of the fitted dose curve at least 0.9, where 1 is the maximum; inactive means score below 0.9.

test: ATG_M_32_CIS: Attagene CIS-FACTORIAL HepG2 Assay for M32 Transcription Factor (Internal Marker) (AID 2282949); details: HepG2 Attagene cis-factorial M32 reporter, mRNA; actives raise or lower the signal;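 further: background control marker of the multiplexed CIS panel rather than a real target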
Description: ATG_CIS is a cell-based, multiplexed-readout assay that uses HepG2, a human liver cell line, with measurements taken at 24 hours after chemical dosing in a 24-well plate.ATG_M_32_CIS is one of 52 assay component(s) measured or calculated from the ATG_CIS assay. It is designed to make measurements of mRNA induction, a form of inducible reporter, as detected with fluorescence intensity signals by Reverse transcription polymerase chain reaction (RT-PCR) and Capillary electrophoresis technology.Data from the assay component ATG_M_32_CIS was analyzed into 1 assay endpoint. This assay endpoint, ATG_M_32_CIS, was analyzed with bidirectional fitting relative to DMSO as the negative control and baseline of activity. Using a type of inducible reporter, measures of mRNA for gain or loss-of-signal activity can be used to understand the background control at the transcription factor-level as they relate to the gene . Furthermore, this assay endpoint can be referred to as a secondary readout, because this assay has produced multiple assay endpoints where this one serves a background control function. To generalize the intended target to other relatable targets, this assay endpoint is annotated to the background measurement intended target family, where the subfamily is internal marker.
Human liver HepG2 cells are transiently transfected with multiple reporter transcription units (MRTUs) in 6-well plates using FuGene 6 reagent (Roche; 3 ml FuGene/1 mg DNA). The MRTU constructs are regulated by a cis-regulating element (promoter). […] A major difference between the CIS and TRANS system is that in CIS activities of endogenous TFs are measured, whereas the TRANS assay evaluates changes in activities of exogenous, chimeric NR-Gal4 proteins. […] At the end of 24 hour incubation, total RNA was isolated using TriZol reagent (Invitrogen). The isolated RNA is then reverse-transcribed using oligo(dT) primer and Mo-MLV reverse transcriptase (Invitrogen) with DNAse I (Ambion) treatment for 30 min. The one-tenth of the produced cDNA was amplified by PCR using Taq DNA polymerase (Invitrogen) and two reporter sequence-specific primers. The PCR products were fluorescently labeled by primer extension with 6-arboxyfluorescein (6-FAM) 5'-labeled reporter sequence-specific primer (2 min at 95 C, 20 s at 68 C and 10 min at 72 C) and these products were digested with 5U of HpaI (New England Biolabs) for 2h at 37 C. The fragments were purified using Qiaquick PCR columns (Qiagen), analyzed on an ABI 3130xL genetic analyzer (Applied Biosystems) with peak positions identified by using a set of X-rhodamine (ROX)-labeled MapMarker1000 molecular weight standards (BioVentures). The raw capillary electrophoresis data was processed using Attagraph software (Attagene).

SMILES	outcome	AC50
C=CCOC(=O)/C=C\C(=O)OCC=C	inactive	
CC1=CCC(C(C)C)=CC1		69.4 µM (active)
CC(=O)CC(=O)N(C)C	inactive	
CCCCN(CCCC)CCCCCCN(CCCC)CCCC	inactive	
CCOC(=O)CC1(C)OCC(C)O1 (stereo not given)	inactive	
CCC(=O)OC(C)(C)C1CC=C(C)CC1 (stereo not given)	inactive	
NC(=O)c1c(Cl)cccc1Cl	inactive	
CCn1cc(C(=O)O)c(=O)c2ccc(C)nc21	inactive	
[Na+]	inactive	
C=C(C)C(=O)OCCC(C)OC(=O)C(=C)C (stereo not given)	inactive	
CCC(C)(C)C1CCC(OC)CC1 (stereo not given)	inactive	
CCOC(=O)C(=O)OCC	inactive	
c1ccc(Sc2ccccc2)cc1	inactive	
ClCCOCCOCCCl	inactive	
C=C/C(C)=C/C/C=C(\C)CCC=C(C)C	inactive	
CCCCCCCCOC(=O)c1ccc(O)cc1	inactive	
CCCCCC1C(=O)CCC1CC(=O)OC (stereo not given)	inactive	
CC(C)N(c1ccccc1)C(C)C	inactive	
COc1ccccc1O	inactive	
CCCCCCOC(C)=O	inactive	

SMILES	outcome	AC50
C[C@]12CC[C@@H]3c4ccc(O)cc4CC[C@H]3[C@@H]1CC[C@@H]2O	inactive	
CC(=O)CC(C)(C)C1CCCCC1	inactive	
Nc1ccc(N)c([N+](=O)[O-])c1	inactive	
O=c1cc(-c2ccc(O)cc2)oc2cc(O)cc(O)c12	inactive	
CCC(=O)OCC=Cc1ccccc1	inactive	
C=COCC1CCC(COC=C)CC1 (stereo not given)	inactive	
CCCCC(CC)COCCO (stereo not given)	inactive	
C=CCOCC(O)CO (stereo not given)	inactive	
CC(CO)(CO)[N+](=O)[O-]	inactive	
CC(C)C(=O)c1ccccc1	inactive	
C=C(C)C(=O)OCCOCCOC(=O)C(=C)C	inactive	
CCCCCCCCCCCCS	inactive	
CCCCCC1CCC(=O)O1 (stereo not given)	inactive	
c1ccc2c(c1)-c1ccc3ccc4cccc5cc-2c1c3c45	inactive	
C=C(C)C(=O)OCCC[Si](OC)(OC)OC	inactive	
O=S(=O)(O)CCCN1CCOCC1	inactive	
c1coc(CNc2ncnc3nc[nH]c23)c1	inactive	
CCCCCC(=O)O[C@]1(C(C)=O)CC[C@H]2[C@@H]3CCC4=CC(=O)CC[C@]4(C)[C@H]3CC[C@@]21C	inactive	
CC(C)Cc1ccc(C(C)C(=O)O)cc1 (stereo not given)	inactive	
COC(=O)c1ccc(C(=O)OC)cc1	inactive	
